# Experiments:
# Experiment in all cases: DAPPL (digital affinity profiling via proximity ligation, sequencing); 10 mM Tris-HCl pH 7.5, 50 mM NaCl, 1 mM DTT, 4% glycerol, room temperature, 30 min; GST-TFs on glutathione beads, 16-mer random dsDNA library, 0.1% formaldehyde crosslink after washing; high values mean tight binding
# FEV = target: T1, FEV (Homo sapiens, UniProt Q99581 1-238); conditions: protein: recombinant; tags: N-terminal GST; dsDNA, one strand shown
# T1 sequence: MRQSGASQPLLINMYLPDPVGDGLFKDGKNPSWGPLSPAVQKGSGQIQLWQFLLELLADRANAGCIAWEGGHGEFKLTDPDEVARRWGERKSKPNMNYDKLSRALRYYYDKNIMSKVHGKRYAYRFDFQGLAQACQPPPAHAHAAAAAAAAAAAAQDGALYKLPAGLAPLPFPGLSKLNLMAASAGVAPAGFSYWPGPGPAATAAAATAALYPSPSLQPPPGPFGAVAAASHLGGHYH
# In short: (§1)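 In yeast, human transcription factors were expressed with a GST fusion, then pulled down on glutathione beads and given DNA barcodes. Pooled with a tag-only sample, they were exposed to 200 nmole of a 16-mer random double-stranded DNA library (Tris/NaCl/DTT/glycerol buffer, room temperature, 30 min), washed, crosslinked with 0.1% formaldehyde, proximity-ligated using BsaI/T4 ligase for 1 h at 37 °C, PCR-amplified and read on an Illumina NextSeq500. Each hexamer's frequency of reads for a factor, divided by the matching frequency for the tag-only sample, gives the binding signal.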
# ETV5 = ETV5 (Homo sapiens, UniProt P41161 1-510); conditions: protein: recombinant; tags: N-terminal GST; dsDNA, one strand shown
# In short: as §1
# HSF1 = HSF1 (Homo sapiens, UniProt Q00613 1-529); conditions: protein: recombinant; tags: N-terminal GST; chain copies: 3; dsDNA, one strand shown
# In short: as §1
# SPIC = target: T2, SPIC (Homo sapiens, UniProt Q8N5J4 1-248); conditions: protein: recombinant; tags: N-terminal GST; dsDNA, one strand shown
# T2 sequence: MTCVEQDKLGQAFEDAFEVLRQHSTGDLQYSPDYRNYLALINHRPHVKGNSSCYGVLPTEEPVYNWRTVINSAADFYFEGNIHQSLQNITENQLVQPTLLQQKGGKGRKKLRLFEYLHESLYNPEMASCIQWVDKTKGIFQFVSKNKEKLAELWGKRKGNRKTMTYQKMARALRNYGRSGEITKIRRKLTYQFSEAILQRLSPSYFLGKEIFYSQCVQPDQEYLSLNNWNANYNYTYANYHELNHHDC
# In short: as §1
# ELF4 = ELF4 (Homo sapiens, UniProt Q99607 1-663); conditions: protein: recombinant; tags: N-terminal GST; dsDNA, one strand shown
# In short: as §1
# ELK4 = target: T3, ELK4 (Homo sapiens, UniProt P28324-2 1-405); conditions: protein: recombinant; tags: N-terminal GST; dsDNA, one strand shown
# T3 sequence: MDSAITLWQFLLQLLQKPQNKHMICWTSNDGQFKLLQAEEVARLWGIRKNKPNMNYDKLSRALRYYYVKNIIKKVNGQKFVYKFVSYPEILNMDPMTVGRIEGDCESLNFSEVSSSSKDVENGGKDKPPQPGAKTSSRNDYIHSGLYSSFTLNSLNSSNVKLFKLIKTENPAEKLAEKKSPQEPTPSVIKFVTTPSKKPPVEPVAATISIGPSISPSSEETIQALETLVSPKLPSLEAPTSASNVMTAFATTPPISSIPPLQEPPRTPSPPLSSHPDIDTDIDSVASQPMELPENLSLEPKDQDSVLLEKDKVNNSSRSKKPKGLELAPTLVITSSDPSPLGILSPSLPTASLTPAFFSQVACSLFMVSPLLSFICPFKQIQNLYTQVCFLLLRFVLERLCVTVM
# In short: as §1
# ETV2 = target: T4, ETV2 (Homo sapiens, UniProt O00321 1-342); conditions: protein: recombinant; tags: N-terminal GST; dsDNA, one strand shown
# T4 sequence: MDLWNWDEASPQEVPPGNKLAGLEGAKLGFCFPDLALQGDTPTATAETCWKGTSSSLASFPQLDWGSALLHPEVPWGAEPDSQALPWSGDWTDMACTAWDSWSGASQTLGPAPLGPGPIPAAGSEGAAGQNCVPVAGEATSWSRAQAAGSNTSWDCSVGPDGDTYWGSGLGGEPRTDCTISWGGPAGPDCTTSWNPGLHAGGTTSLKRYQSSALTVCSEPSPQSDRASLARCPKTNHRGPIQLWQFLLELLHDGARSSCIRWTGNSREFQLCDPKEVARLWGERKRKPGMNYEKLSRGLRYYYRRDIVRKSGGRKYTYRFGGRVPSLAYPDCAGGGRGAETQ
# In short: as §1
# ELF3 = target: T5, ELF3 (Homo sapiens, UniProt P78545 1-371); conditions: protein: recombinant; tags: N-terminal GST; dsDNA, one strand shown
# T5 sequence: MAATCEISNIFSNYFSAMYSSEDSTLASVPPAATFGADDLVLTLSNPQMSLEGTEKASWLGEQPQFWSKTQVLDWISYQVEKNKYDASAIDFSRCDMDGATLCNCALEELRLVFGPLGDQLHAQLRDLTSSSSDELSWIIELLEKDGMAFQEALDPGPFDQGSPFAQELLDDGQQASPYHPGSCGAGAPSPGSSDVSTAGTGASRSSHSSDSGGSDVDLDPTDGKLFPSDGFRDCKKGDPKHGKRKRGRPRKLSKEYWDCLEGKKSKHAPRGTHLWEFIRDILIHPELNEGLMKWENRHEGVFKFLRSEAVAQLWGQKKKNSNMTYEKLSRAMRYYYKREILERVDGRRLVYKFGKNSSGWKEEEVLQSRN
# In short: as §1
# CRX = CRX (Homo sapiens, UniProt O43186 1-299); conditions: protein: recombinant; tags: N-terminal GST; dsDNA, one strand shown
# In short: as §1
# ETV1 = ETV1 (Homo sapiens, UniProt P50549 1-477); conditions: protein: recombinant; tags: N-terminal GST; dsDNA, one strand shown
# In short: as §1
# ERF = target: T6, ERF (Homo sapiens, UniProt P50548 1-548); conditions: protein: recombinant; tags: N-terminal GST; dsDNA, one strand shown
# T6 sequence: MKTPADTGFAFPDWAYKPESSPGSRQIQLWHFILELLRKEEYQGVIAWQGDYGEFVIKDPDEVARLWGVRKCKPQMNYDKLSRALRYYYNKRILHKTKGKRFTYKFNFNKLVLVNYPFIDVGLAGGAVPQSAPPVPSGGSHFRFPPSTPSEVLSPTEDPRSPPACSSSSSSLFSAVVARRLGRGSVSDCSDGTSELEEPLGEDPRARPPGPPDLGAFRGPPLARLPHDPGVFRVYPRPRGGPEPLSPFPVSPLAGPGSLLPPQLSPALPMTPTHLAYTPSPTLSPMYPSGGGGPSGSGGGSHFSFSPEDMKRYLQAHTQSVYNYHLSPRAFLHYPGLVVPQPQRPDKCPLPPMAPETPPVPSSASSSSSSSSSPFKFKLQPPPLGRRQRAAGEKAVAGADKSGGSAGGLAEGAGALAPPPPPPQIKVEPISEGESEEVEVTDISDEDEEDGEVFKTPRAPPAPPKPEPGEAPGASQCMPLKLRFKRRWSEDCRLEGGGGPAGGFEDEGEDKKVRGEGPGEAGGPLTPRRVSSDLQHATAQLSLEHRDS
# In short: as §1
# ETV3L = target: T7, ETV3L (Homo sapiens, UniProt Q6ZN32 1-361); conditions: protein: recombinant; tags: N-terminal GST; dsDNA, one strand shown
# T7 sequence: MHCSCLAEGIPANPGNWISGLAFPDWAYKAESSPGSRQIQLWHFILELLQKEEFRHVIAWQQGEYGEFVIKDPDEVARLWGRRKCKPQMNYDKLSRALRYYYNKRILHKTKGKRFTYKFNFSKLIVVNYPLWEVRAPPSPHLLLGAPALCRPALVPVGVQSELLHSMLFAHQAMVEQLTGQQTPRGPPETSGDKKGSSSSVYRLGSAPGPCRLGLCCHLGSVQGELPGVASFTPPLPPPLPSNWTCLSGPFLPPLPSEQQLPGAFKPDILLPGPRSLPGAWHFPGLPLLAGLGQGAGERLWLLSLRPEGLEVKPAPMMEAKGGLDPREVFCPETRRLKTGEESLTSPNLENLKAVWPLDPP
# In short: as §1
# ETS2 = target: T8, ETS2 (Homo sapiens, UniProt P15036 1-469); conditions: protein: recombinant; tags: N-terminal GST; dsDNA, one strand shown
# T8 sequence: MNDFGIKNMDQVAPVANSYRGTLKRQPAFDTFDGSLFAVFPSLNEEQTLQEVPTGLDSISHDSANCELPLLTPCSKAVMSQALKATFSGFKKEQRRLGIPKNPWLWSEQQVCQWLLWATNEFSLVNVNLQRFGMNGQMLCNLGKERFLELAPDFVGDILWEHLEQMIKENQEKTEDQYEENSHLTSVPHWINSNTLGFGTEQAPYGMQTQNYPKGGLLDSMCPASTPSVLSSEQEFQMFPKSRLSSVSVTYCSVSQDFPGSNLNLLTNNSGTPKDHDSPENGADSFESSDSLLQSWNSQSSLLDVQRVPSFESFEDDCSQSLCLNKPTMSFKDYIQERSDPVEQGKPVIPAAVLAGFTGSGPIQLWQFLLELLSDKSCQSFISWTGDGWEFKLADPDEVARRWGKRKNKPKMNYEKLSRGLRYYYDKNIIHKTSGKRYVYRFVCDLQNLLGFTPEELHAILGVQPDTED
# In short: as §1
# SPDEF = target: T9, SPDEF (Homo sapiens, UniProt O95238 1-335); conditions: protein: recombinant; tags: N-terminal GST; dsDNA, one strand shown
# T9 sequence: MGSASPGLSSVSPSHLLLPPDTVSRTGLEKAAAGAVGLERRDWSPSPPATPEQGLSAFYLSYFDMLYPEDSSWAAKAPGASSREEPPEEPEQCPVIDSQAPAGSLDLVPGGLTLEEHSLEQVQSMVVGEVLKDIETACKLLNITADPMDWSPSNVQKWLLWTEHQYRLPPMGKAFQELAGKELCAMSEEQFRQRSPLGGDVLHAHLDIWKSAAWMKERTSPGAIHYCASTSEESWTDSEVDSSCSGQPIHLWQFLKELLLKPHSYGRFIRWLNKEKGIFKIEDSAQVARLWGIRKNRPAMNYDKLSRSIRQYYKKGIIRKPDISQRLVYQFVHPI
# In short: as §1
# ETV7 = target: T10, ETV7 (Homo sapiens, UniProt Q9Y603 1-341); conditions: protein: recombinant; tags: N-terminal GST; dsDNA, one strand shown
# T10 sequence: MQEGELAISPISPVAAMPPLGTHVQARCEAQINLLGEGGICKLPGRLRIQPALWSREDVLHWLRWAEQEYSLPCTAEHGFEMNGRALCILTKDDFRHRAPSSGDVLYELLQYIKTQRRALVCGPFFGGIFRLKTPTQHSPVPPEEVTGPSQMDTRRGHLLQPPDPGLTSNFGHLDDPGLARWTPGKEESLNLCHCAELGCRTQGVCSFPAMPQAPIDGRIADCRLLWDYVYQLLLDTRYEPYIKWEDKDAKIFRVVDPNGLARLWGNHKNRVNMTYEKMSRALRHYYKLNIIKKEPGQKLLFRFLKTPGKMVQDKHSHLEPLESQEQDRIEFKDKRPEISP
# In short: as §1
# ELF5 = target: T11, ELF5 (Homo sapiens, UniProt Q9UKW6-2 1-255); conditions: protein: recombinant; tags: N-terminal GST; dsDNA, one strand shown
# T11 sequence: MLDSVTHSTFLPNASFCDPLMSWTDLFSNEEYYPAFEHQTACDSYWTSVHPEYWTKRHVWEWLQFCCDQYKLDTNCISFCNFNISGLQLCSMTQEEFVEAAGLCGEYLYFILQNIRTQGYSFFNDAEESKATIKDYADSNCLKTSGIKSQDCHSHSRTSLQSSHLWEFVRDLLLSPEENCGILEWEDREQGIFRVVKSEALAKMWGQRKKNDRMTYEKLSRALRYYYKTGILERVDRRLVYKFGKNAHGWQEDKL
# In short: as §1
# ETV3 = target: T12, ETV3 (Homo sapiens, UniProt P41162-2 1-143); conditions: protein: recombinant; tags: N-terminal GST; dsDNA, one strand shown
# T12 sequence: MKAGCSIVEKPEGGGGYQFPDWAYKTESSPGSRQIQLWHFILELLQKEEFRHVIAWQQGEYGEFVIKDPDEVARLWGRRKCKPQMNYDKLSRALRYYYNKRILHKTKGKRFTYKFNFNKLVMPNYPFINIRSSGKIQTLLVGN
# In short: as §1
# ETV6 = ETV6 (Homo sapiens, UniProt P41212 1-452); conditions: protein: recombinant; tags: N-terminal GST; dsDNA, one strand shown
# In short: as §1
# ETV1, sequence (P50549 whole entry): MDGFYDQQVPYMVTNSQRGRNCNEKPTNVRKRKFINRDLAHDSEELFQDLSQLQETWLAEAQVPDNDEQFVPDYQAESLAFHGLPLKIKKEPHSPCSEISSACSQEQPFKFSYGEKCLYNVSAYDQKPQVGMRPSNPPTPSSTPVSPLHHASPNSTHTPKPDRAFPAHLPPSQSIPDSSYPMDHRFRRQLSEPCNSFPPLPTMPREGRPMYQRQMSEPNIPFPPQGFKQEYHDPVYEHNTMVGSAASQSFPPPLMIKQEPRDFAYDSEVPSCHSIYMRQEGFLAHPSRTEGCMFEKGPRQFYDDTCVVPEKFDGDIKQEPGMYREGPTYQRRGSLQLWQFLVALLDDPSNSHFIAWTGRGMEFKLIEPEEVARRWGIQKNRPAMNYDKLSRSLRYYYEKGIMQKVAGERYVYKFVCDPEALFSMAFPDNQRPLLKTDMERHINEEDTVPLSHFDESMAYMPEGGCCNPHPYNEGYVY
# HSF1, sequence (Q00613 whole entry): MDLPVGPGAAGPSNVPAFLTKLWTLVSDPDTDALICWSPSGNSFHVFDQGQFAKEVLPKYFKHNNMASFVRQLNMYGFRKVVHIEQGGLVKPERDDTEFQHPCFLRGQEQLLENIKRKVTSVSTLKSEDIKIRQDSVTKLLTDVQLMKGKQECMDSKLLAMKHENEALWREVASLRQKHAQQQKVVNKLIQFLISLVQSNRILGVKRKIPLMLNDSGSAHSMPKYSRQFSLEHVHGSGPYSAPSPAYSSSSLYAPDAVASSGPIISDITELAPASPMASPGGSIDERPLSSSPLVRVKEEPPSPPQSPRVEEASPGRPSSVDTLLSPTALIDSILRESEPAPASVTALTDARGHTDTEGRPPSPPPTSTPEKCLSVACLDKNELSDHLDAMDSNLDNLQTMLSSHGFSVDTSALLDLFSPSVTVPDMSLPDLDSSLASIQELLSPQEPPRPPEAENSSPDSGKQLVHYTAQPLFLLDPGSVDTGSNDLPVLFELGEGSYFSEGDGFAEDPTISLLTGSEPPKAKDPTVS
# ETV6, sequence (P41212 whole entry): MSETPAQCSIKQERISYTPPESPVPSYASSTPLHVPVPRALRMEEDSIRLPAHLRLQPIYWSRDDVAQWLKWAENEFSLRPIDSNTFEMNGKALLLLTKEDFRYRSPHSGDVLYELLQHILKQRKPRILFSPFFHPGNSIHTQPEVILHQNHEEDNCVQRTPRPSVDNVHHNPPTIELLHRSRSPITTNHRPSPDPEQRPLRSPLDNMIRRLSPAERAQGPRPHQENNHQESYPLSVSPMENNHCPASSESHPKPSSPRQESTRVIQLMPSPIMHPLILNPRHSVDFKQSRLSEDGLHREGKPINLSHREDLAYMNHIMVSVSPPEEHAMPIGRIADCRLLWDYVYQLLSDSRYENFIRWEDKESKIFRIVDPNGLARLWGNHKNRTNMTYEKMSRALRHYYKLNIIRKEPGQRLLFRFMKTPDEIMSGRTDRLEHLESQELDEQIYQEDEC
# ETV5, sequence (P41161 whole entry): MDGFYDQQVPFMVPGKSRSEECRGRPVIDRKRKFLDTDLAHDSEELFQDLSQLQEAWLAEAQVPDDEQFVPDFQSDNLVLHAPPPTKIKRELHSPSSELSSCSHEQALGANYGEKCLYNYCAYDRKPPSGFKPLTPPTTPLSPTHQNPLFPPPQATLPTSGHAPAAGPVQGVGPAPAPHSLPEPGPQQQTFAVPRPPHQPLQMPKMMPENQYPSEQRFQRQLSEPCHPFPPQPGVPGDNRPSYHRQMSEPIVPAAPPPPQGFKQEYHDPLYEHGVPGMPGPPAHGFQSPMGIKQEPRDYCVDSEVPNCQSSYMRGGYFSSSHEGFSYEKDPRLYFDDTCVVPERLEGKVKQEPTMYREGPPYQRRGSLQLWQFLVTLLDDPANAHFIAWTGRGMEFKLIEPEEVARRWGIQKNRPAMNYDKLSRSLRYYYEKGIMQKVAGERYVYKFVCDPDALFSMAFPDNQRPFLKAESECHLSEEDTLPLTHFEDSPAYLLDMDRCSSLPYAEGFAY
# CRX, sequence (O43186 whole entry): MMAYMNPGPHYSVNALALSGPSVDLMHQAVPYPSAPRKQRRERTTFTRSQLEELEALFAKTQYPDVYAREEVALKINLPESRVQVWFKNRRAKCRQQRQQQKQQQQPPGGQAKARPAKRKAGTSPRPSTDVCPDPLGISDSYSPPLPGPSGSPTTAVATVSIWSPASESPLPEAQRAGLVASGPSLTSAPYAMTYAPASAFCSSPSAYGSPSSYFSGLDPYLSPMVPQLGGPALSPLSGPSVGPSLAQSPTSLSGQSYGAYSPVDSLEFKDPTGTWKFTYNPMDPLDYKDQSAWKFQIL
# ELF4, sequence (Q99607 whole entry): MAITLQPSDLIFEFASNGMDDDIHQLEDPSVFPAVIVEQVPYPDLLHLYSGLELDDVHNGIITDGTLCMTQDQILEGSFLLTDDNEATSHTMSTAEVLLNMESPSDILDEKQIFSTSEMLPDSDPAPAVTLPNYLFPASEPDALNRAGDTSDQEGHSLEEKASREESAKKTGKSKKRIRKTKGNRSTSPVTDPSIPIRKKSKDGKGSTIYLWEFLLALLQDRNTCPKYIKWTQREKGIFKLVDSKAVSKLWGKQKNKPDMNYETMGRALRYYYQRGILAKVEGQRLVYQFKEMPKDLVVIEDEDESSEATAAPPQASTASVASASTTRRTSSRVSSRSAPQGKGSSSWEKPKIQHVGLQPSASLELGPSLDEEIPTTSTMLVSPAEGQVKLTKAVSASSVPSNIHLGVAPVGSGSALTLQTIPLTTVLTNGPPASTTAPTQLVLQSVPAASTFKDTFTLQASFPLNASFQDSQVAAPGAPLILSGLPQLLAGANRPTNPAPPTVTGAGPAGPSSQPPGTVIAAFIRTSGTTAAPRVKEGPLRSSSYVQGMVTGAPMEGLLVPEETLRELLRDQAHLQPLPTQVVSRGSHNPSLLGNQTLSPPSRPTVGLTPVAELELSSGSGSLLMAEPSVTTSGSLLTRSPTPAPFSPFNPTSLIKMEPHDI
sequence,measurement,setting,value
CTTACA,binding signal,FEV,"1.18 fold enrichment (6-mer frequency, TF over GST control)"
same,binding signal,ETV5,"1.31 fold enrichment (6-mer frequency, TF over GST control)"
same,binding signal,HSF1,"1.31 fold enrichment (6-mer frequency, TF over GST control)"
same,binding signal,SPIC,"1.27 fold enrichment (6-mer frequency, TF over GST control)"
same,binding signal,ELF4,"1.25 fold enrichment (6-mer frequency, TF over GST control)"
same,binding signal,ELK4,"1.3 fold enrichment (6-mer frequency, TF over GST control)"
same,binding signal,ETV2,"1.28 fold enrichment (6-mer frequency, TF over GST control)"
same,binding signal,ELF3,"1.41 fold enrichment (6-mer frequency, TF over GST control)"
same,binding signal,CRX,"1.6 fold enrichment (6-mer frequency, TF over GST control)"
same,binding signal,ETV1,"1.24 fold enrichment (6-mer frequency, TF over GST control)"
same,binding signal,ERF,"1.34 fold enrichment (6-mer frequency, TF over GST control)"
same,binding signal,ETV3L,"1.26 fold enrichment (6-mer frequency, TF over GST control)"
same,binding signal,ETS2,"1.14 fold enrichment (6-mer frequency, TF over GST control)"
same,binding signal,SPDEF,"1.34 fold enrichment (6-mer frequency, TF over GST control)"
same,binding signal,ETV7,"1.23 fold enrichment (6-mer frequency, TF over GST control)"
same,binding signal,ELF5,"1.35 fold enrichment (6-mer frequency, TF over GST control)"
same,binding signal,ETV3,"1.29 fold enrichment (6-mer frequency, TF over GST control)"
same,binding signal,ETV6,"1.24 fold enrichment (6-mer frequency, TF over GST control)"
